Holding throughout (set-up): scale not given: direction of the effect not stated beside the values
Experiment [1] has as its target Protein translocase subunit SecA (Escherichia coli (strain K12)) (UniProt P10408). Put plainly: Assay to Identify E. coli SecA ATPase Inhibitors. It is filed as functional. The note with it: 30 µM.
For experiment [2], the target named is T1, Ubiquitin-activating enzyme e1, putative (Leishmania donovani (strain BPK282A1)) (UniProt E9BSI1).
T1 sequence (whole entry): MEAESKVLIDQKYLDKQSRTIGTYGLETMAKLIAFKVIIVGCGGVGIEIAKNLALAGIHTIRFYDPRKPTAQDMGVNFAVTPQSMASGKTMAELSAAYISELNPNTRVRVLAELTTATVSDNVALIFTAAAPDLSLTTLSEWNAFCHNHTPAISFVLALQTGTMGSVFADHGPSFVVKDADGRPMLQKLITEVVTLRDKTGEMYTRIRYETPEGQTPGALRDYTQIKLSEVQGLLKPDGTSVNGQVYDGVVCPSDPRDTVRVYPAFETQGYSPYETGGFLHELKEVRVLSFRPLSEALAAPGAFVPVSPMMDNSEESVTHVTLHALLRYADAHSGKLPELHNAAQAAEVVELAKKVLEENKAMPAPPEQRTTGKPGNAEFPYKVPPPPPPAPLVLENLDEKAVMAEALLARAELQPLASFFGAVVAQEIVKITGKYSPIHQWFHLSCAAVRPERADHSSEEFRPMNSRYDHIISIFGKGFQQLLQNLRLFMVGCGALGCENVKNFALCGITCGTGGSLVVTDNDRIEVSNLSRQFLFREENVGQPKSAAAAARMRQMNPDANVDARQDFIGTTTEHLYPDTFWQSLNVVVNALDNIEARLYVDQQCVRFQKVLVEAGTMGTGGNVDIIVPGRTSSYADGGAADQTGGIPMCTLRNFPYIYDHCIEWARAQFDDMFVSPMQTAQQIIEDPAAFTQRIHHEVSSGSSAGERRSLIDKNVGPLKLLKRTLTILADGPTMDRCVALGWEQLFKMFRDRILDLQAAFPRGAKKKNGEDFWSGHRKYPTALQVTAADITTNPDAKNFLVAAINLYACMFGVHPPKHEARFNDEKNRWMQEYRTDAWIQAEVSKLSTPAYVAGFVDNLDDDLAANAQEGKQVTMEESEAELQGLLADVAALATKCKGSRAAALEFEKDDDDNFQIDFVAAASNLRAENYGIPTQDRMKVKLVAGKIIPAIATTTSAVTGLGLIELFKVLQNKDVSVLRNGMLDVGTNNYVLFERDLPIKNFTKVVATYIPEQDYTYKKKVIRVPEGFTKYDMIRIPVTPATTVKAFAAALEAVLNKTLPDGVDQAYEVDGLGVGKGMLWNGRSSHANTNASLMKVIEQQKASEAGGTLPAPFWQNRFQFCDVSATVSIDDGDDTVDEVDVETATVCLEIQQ
Put plainly: Leishmania donovani Ubiquitin Activating Enzyme (LdE1). The following applies: 30 µM. It is filed as functional.

The target of experiment [3] is T2, Aspartate--tRNA(Asp/Asn) ligase (Mycobacterium tuberculosis (strain ATCC 25618 / H37Rv)) (UniProt P9WFW3). Also: in the data most compounds retested in dose-response had high values.
T2 sequence (whole entry): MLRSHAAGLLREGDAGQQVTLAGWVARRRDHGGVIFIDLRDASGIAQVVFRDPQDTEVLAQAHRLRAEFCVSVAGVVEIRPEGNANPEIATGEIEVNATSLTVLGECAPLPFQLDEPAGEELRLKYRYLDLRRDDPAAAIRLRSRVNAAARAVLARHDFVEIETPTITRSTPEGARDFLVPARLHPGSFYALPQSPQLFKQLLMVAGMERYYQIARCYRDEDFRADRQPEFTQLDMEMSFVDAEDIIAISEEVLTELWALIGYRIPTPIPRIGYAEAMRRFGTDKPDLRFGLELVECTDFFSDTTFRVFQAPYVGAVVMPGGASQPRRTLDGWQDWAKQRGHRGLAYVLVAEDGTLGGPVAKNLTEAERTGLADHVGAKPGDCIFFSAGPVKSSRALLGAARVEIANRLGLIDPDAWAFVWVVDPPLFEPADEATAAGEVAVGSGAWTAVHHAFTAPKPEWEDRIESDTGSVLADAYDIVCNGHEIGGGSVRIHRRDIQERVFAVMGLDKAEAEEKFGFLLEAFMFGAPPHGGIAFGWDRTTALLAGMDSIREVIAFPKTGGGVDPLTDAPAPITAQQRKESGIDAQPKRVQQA
Put plainly: Assay for Asp RNA synthetase-1 from Mycobacterium tuberculosis. It is filed as functional. The note with it: 30 µM.

Experiment [4] addresses Sialic acid-binding Ig-like lectin 9 (Homo sapiens) (UniProt Q9Y336). In words: Hs-Siglec9 ALPHAscreen SOP 20170721. The following applies: 10 µM.
Experiment [5] concerns Trypanosoma cruzi. Put plainly: Trypanosoma cruzi phosphomannomutase and mannose-1-phosphate guanylyltransferase assay. It is filed as functional. The following applies: 10 µM.
Experiment [6] addresses T3, Arginase-2, mitochondrial (Homo sapiens) (UniProt P78540).
T3 sequence (whole entry): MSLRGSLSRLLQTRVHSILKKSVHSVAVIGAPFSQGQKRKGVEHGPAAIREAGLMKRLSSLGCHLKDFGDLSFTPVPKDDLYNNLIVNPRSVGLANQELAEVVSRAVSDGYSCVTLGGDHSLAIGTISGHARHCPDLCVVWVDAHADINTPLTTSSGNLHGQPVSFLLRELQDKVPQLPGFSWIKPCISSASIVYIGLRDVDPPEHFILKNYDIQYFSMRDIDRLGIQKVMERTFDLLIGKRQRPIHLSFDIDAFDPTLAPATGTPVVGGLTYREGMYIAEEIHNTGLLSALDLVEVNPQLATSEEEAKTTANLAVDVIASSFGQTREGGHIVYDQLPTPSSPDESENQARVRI
Put plainly: in vitro enzyme assay to detect the production of urea directly proportional to the activity of Arginase II. Also: in the data most compounds retested in dose-response had high values. It is filed as functional. The following applies: 33.3 µM.

For experiment [7], the target named is T4, Proteasome subunit beta (Trypanosoma cruzi) (UniProt O96673).
T4 sequence (whole entry): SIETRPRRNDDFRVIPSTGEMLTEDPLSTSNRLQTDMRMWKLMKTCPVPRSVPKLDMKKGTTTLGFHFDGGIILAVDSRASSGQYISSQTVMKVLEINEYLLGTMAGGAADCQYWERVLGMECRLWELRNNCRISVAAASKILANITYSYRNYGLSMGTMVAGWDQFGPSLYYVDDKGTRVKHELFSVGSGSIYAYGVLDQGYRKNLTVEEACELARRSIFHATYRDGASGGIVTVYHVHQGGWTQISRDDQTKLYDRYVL
Put plainly: Trypanosoma cruzi proteasome chymotrypsin-like activity (TcProtChymo) assay. Also: in the data most compounds retested in dose-response had high values. It is filed as functional. The following applies: 9.37 µM.

The species named for experiment [8] is Homo sapiens. In words: To identify inhibition of the IFN signalling (Jak-Stat) pathway via expression of an eGFP reporter gene under the control of an IFN-stimulated response element (ISRE) containing MxA promoter. The note with it: 30 µM. It is filed as functional.
The target in experiment [9] is Shiga toxin 2 (Escherichia coli O157:H7) (UniProt P09385+P09386). Put plainly: E. coli 0.157:H7 Shiga Toxin SOP - stx2 screening assay. The following applies: 30 µM. It is filed as functional.
The target of experiment [10] is T5, Tyrosyl-tRNA synthetase, putative (Trypanosoma cruzi (strain CL Brener)) (UniProt Q4DSP6).
T5 sequence (whole entry): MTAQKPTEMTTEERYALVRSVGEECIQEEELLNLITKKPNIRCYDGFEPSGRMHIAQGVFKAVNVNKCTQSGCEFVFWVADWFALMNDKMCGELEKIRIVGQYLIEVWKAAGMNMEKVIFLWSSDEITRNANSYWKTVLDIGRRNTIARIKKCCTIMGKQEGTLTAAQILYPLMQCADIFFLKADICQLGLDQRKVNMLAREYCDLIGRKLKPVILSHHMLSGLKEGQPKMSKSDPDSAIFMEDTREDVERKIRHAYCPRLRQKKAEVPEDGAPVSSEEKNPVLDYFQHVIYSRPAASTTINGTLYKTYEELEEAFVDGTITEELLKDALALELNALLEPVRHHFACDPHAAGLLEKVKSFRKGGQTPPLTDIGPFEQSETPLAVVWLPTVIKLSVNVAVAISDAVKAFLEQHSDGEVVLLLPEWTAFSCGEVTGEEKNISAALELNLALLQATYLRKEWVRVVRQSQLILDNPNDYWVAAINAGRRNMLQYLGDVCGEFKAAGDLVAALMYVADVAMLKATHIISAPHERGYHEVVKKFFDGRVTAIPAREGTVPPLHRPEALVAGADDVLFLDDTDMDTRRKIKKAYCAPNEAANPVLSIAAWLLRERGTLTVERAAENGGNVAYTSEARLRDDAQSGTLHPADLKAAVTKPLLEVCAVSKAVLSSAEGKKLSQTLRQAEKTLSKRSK
In words: Trypanosoma cruzi tyrosyl tRNA synthetase (TcYRS) _High Tyrosine SOP. Also: in the data most compounds retested in dose-response had high values. It is filed as functional. The following applies: 30 µM.

The target of experiment [11] is T5, Tyrosyl-tRNA synthetase, putative (Trypanosoma cruzi (strain CL Brener)). In words: Trypanosoma cruzi tyrosyl tRNA synthetase (TcYRS) SOP. The following applies: 30 µM. It is filed as functional.
Experiment [12] has as its target Chromo domain-containing protein 1 (Saccharomyces cerevisiae (strain ATCC 204508 / S288c) (Baker's yeast)) (UniProt P32657). Put plainly: ScCHD-1 Enzyme Inhibition Assay. Also: in the data most compounds retested in dose-response had high values. The following applies: 30 µM. It is filed as functional.

For some of these results: Measured potencies and affinities stand elsewhere.

Chain of Protein translocase subunit SecA (Escherichia coli (strain K12)) (P10408 whole entry): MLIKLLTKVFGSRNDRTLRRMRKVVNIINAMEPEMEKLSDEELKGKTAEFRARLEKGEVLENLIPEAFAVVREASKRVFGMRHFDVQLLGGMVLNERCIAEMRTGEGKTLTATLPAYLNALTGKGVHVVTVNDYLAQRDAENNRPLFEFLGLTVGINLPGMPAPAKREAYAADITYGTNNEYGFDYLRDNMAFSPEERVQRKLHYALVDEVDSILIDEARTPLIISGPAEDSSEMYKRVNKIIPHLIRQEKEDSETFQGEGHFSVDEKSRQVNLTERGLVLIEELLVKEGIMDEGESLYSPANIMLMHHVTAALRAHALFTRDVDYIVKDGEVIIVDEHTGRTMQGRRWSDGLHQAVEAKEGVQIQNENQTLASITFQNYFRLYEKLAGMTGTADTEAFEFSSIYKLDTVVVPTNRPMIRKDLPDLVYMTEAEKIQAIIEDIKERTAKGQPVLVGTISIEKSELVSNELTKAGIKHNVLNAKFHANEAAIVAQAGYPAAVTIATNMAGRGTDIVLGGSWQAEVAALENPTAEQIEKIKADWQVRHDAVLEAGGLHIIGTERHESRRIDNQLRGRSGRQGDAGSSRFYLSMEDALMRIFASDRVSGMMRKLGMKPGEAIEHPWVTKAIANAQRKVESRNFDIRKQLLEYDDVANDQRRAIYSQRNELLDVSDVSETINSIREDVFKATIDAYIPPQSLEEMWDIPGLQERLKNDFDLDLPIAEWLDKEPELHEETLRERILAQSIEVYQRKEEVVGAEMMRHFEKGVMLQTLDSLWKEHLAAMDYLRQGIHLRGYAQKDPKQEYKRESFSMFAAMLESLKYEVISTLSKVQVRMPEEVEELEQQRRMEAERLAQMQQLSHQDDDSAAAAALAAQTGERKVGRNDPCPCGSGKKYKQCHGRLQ
Chain of Sialic acid-binding Ig-like lectin 9 (Homo sapiens) (Q9Y336 whole entry): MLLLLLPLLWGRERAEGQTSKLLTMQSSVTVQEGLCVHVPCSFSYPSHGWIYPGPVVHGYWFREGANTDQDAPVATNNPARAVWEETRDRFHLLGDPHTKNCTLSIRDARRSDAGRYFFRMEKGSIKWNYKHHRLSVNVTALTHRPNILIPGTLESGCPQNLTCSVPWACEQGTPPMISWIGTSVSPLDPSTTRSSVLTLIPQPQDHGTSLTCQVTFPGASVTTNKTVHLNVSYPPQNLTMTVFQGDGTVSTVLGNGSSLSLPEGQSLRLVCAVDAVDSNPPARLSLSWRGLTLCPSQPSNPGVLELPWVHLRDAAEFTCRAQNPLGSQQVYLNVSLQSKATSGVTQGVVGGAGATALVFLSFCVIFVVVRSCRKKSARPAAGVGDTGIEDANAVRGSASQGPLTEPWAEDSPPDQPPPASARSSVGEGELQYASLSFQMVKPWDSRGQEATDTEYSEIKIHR
Chain of Chromo domain-containing protein 1 (Saccharomyces cerevisiae (strain ATCC 204508 / S288c) (Baker's yeast)) (P32657 whole entry, the tested form may be a part): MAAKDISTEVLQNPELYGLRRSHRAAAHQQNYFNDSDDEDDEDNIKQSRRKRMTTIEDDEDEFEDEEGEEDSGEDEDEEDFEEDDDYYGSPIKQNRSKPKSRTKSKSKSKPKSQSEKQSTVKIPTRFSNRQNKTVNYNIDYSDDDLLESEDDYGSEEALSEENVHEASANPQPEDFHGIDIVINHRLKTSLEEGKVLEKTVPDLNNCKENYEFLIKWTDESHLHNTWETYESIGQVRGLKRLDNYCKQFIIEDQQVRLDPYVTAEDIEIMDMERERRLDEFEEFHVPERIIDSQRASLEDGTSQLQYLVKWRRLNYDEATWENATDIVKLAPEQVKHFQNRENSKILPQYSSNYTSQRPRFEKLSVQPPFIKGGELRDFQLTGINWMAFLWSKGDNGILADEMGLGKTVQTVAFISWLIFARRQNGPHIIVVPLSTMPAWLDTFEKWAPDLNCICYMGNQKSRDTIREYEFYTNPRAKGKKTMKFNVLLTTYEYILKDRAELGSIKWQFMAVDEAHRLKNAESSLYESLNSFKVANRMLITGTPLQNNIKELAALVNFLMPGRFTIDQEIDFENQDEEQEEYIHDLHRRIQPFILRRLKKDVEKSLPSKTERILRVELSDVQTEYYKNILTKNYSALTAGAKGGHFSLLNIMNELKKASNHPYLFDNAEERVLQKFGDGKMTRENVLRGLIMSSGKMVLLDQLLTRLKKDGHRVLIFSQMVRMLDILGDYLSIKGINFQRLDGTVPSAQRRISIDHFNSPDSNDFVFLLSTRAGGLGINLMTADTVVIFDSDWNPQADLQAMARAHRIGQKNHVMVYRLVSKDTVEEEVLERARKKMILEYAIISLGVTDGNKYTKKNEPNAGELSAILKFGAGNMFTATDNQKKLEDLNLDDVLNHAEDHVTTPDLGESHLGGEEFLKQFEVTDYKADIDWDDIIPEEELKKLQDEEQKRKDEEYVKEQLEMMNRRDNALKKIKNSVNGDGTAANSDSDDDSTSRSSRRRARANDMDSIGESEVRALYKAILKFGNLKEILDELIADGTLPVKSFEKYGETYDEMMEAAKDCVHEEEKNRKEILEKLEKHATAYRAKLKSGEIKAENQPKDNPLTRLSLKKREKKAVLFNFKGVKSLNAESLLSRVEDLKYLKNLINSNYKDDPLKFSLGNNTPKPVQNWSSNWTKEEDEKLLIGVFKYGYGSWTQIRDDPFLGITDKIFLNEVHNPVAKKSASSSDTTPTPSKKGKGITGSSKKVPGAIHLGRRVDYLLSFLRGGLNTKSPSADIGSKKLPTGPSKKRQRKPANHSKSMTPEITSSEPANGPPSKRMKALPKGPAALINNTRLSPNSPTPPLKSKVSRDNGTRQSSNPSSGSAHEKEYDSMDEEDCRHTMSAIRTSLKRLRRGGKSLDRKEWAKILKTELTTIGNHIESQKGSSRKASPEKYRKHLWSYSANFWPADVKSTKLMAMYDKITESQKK

Regarding `c1ccc(CN2CCC3(CC2)CCN(Cc2cccs2)C3)nc1`, the Percent Effect in [1] is -3.68%; in experiment [2] it was 11.7%; in [3], 1.23%; in experiment [4], -8.25%; in [5], -1.31%; in experiment [6], -0.457%. The Percent Effect in experiment [7] is 6.61%; in experiment [8], -11.1%; in [9], -13.1%; in [10] it was 8.7%; in experiment [11] it was -12.5%; in experiment [12], -12%.

As for `CC(C)Oc1ccc(CSc2nnc(CN3CCCC3=O)o2)cc1`, the Percent Effect in experiment [3] was -7.23%.

Regarding `O=C(NCC(F)(F)F)C1=NOC2(CCCNC2)C1` (stereo unspecified), the Percent Effect in [1] was -8.38%; in experiment [2], 3.9%; in [3] it was 1.78%; in [4], 4%; in [5] it was -3.21%; in experiment [6], -4.86%. Moreover, the Percent Effect in experiment [7] is 4.15%; in [8], -6.57%; in [9] it was 13.8%; in experiment [10] it was 4.74%; in experiment [11] it was 2.56%; in [12], -0.335%.

`COCCNC(=O)[C@@]12CCO[C@@H]1CCN(Cc1c(C)noc1C)C2`: the Percent Effect in experiment [1] is -4.83%; in experiment [2], 14.3%; in [3] it was 11.2%; in experiment [4] it was -7.07%; in experiment [5], 1.85%; in [6], 3.24%. Further, the Percent Effect was 8.91% in experiment [7]; -9.54% in experiment [8]; -12.8% in experiment [9]; 14.2% in experiment [10]; 12.8% in experiment [11]; -1.61% in experiment [12].

`Cc1noc(C)c1CN1CCO[C@H]2CN(CC3CC3)C[C@H]21`: the Percent Effect is -4.84% in experiment [1]; 11.7% in experiment [2]; -1.48% in experiment [3]; 9.57% in [4]; 4.58% in experiment [5]; 3.24% in experiment [6]. Further, the Percent Effect in experiment [7] is 18.4%; in experiment [8], 2.94%; in experiment [9] it was -2.75%; in experiment [10] it was 8.95%; in experiment [11], 20.5%; in experiment [12], 12.9%.

On to `CC[C@H]1N(C)CCC[C@]12CCC(=O)N2Cc1ccncc1`, for which the Percent Effect in [1] is -1.96%; in experiment [2], 32.5%; in experiment [3] it was 0.228%; in [4], 0.456%; in [5], 1.69%; in experiment [6] it was -1.83%. The Percent Effect in experiment [7] was 14.3%; in [8], 16.7%; in [9] it was -15.6%; in experiment [10], 7.73%; in experiment [11], 10%; in experiment [12] it was -8.84%.

These data come from ChEMBL document CHEMBL3988442, “University of Dundee, Small-Polar-MMV Screening Library” (2021).
